A short description of assay [1]: antimalarial activity against Dd2 strain (AID 2302;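 active = growth inhibition above 50% at the single 2 µM test dose, taken to imply half-maximal potency below 2 µM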;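 note: 0% = DMSO untreated growth and 100% = chloroquine plus artemisinin killed control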). The settings on record: P. falciparum Dd2 in RBCs, LDH growth readout, 72 h; at 2 µM; stronger effect = higher value.
Assay [2] is described as follows: HepG2 cytotoxicity, primary screen, cytotoxicity control for P. falciparum antimalarial project, cell-based, ATP luminescence (AID 2303;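 active = inhibition above 50%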;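 note: 0% = DMSO wells and 100% = digitonin-killed cells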). Particulars: HepG2 viability, 24-48 h, at 10 µM, stronger effect = higher value.
For assay [3], the target named is L-lactate dehydrogenase (Plasmodium falciparum (isolate CDC / Honduras)) (UniProt Q27743). As to the kind of experiment: PfLDH activity inhibition – cell lysate, 3D7 strain, counter-screen for P. falciparum growth inhibition project (AID 2304).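 Note: 0% = vehicle and 100% = reference inhibitor.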 The settings on record: P. falciparum 3D7 crude extract, LDH APAD/NBT absorbance; at 2 µM; stronger effect = higher value. In general terms: The purpose of a counterscreen is to sort out artefacts and off-target activity.

A short description of assay [4]: inhibition of 3D7 malaria parasite growth – strain 3D7 (AID 2306).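 Note: 0% = DMSO wells and 100% = chloroquine plus artemisinin control wells.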 The settings on record: P. falciparum 3D7 erythrocytic growth, LDH absorbance, 72 h; at 2 µM; stronger effect = higher value.
The target of assay [5] is Calcium-dependent protein kinase 1 (Plasmodium falciparum (isolate 3D7)) (UniProt P62344). As to the kind of experiment: PfCDPK1 kinase inhibitors, biochemical, TCAMS library (AID 1159585; cut-off not given, nearly all actives have IC50 up to about 0.98 µM;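 note: inhibitors leave more ATP so luminescence rises with inhibition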). The settings on record: recombinant PfCDPK1, Kinase-Glo ATP depletion luminescence.
For assay [6], the target named is Plasmodium falciparum protein kinase 6 (PK6, PF3D7_1337100) (UniProt Q8IDW1). As to the kind of experiment: PfPK6 kinase inhibitors, biochemical, TCAMS library (AID 1159586). The settings on record: recombinant PfPK6, Kinase-Glo ATP depletion luminescence. For orientation: Kinase-Glo reads ATP consumption through a luciferase reaction.
The target in assay [7] is Protein kinase 7 (PK7), Plasmodium falciparum 3D7 (PF3D7_0213400) (UniProt Q7YTF7). The assay can be described thus: inhibition of Plasmodium PK7 catalytic activity – biochemical, TCAMS antimalarial set, Kinase-Glo luminescence (AID 1159587). Particulars: recombinant PfPK7, Kinase-Glo ATP depletion luminescence.
Assay [8] addresses Calcium-dependent protein kinase 4 (Plasmodium falciparum (isolate 3D7)) (UniProt Q8IBS5). The assay can be described thus: PfCDPK4 kinase inhibitors, biochemical, TCAMS library (AID 1159588; cut-off not given, nearly all actives have IC50 up to about 0.91 µM). Particulars: recombinant PfCDPK4, Kinase-Glo ATP depletion luminescence.

A number with no mark means an inactive call. For some of these results: Entries with a potency or affinity are not part of this list. The source made the active and inactive calls. Unless noted, the rule behind the calls is not given here.

Sequence of Calcium-dependent protein kinase 1 (Plasmodium falciparum (isolate 3D7)) (P62344 whole entry, looked up): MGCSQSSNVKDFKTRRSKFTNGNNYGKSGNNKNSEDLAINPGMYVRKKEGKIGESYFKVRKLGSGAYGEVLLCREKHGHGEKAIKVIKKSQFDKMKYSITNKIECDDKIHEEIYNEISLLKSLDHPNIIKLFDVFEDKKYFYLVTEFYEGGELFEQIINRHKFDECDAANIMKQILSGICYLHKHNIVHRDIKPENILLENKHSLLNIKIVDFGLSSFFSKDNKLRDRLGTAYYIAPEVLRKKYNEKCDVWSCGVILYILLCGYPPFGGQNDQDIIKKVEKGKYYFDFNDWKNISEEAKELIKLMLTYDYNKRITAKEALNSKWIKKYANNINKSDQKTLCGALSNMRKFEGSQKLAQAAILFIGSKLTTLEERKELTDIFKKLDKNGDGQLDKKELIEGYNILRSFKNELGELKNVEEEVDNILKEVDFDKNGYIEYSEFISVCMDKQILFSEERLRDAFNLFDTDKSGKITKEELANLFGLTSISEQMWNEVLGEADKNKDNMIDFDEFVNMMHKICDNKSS
Sequence of Protein kinase 7 (PK7), Plasmodium falciparum 3D7 (PF3D7_0213400) (Q7YTF7 1-343): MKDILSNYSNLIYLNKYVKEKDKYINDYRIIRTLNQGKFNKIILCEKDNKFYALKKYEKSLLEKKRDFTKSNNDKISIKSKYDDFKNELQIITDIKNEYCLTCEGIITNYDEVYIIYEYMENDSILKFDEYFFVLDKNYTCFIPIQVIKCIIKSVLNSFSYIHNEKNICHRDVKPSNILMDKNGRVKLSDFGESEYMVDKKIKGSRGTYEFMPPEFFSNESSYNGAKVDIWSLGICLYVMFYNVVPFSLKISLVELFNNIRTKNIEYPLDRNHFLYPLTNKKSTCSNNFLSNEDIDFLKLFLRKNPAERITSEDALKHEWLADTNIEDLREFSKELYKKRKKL
Sequence of Plasmodium falciparum protein kinase 6 (PK6, PF3D7_1337100) (Q8IDW1 1-305): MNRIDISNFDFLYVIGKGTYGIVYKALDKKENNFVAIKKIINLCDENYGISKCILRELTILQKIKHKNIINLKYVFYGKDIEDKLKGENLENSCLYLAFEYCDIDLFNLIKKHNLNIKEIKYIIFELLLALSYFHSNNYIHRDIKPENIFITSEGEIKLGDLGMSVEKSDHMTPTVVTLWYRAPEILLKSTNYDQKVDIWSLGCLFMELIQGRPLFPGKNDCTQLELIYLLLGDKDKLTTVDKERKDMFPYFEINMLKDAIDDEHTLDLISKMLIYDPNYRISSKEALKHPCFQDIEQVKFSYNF
Sequence of L-lactate dehydrogenase (Plasmodium falciparum (isolate CDC / Honduras)) (Q27743 whole entry, looked up): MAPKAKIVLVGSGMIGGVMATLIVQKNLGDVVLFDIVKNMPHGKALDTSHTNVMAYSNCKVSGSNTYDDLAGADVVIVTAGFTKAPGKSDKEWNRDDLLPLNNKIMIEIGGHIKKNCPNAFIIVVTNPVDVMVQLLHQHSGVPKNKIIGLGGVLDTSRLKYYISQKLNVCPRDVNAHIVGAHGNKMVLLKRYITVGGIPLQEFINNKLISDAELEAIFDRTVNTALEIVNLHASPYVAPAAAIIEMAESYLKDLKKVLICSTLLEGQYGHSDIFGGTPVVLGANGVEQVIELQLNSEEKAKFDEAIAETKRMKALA
Sequence of Calcium-dependent protein kinase 4 (Plasmodium falciparum (isolate 3D7)) (Q8IBS5 whole entry, looked up): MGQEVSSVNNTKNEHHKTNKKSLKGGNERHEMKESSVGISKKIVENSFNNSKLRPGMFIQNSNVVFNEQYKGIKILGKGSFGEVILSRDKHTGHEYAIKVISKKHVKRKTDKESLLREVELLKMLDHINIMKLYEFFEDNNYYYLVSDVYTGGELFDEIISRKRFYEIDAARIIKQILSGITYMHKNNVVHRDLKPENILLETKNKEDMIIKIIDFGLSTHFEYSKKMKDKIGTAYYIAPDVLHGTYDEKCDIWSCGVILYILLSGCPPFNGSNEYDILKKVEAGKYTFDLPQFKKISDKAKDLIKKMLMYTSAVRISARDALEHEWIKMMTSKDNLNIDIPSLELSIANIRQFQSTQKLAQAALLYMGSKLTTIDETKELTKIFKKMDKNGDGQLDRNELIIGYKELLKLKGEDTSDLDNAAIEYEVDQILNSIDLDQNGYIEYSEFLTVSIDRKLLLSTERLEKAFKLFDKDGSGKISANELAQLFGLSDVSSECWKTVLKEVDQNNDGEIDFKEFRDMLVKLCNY

On to `Cc1cccc(C)c1CNc1ccnc2cc(C#N)ccc12`, for which the growth inhibition is 99% (active) in assay [1] and 100% (active) in assay [4]. Also, the figures for the inhibition in assay [2] and in assay [3] were 20% and -1%, respectively. Also, the outcome in assay [5], in assay [6], in assay [7] and in assay [8] was inactive.

On to `CC(C)Cn1ncc2c3c(N)nc(N)nc3ccc21`, for which the growth inhibition in assay [1] is 73% (active); in assay [4] it was 94% (active). Moreover, the values for the inhibition in assay [2] and in assay [3] were 63% (active) and 1%, respectively. The result in assay [5], in assay [6], in assay [7] and in assay [8] was inactive.

For the compound `CN1CCN(CCc2ccc3nc(-c4csc(Cc5cc(Cl)ccc5OCc5ccccc5)n4)[nH]c3c2)CC1`, the growth inhibition in assay [1] is 97% (active); in assay [4] it was 101% (active). Also, the inhibition in assay [2] is 30%; in assay [3] it was -1%. Also, the outcome in assay [5], in assay [6], in assay [7] and in assay [8] was inactive.

Regarding `COc1ccc(NC(=O)Nc2ccc(-c3cccc(-c4nc5ccccc5[nH]4)c3)cc2)cc1`, the growth inhibition in assay [1] is 41%; in assay [4], 99% (active). The inhibition in assay [2] was 44%; in assay [3], 3%. Also, the result in assay [5], in assay [6], in assay [7] and in assay [8] was inactive.

Consider `COc1ccc(CNCc2ccc(-c3cccc(-c4nc5c(C)cccc5[nH]4)c3)cc2)cc1`, for which the results for the growth inhibition in assay [1] and in assay [4] were 101% (active) and 102% (active), respectively. Further, the inhibition was 69% (active) in assay [2] and -7% in assay [3]. The result in assay [5], in assay [6], in assay [7] and in assay [8] was inactive.

Consider `CN(CC(=O)Nc1cc(C(F)(F)F)ccc1-n1cncn1)Cc1nc2ccccc2s1`, for which the growth inhibition was 64% (active) in assay [1] and 87% (active) in assay [4]. Also, the inhibition was 3% in assay [2] and 0% in assay [3]. In addition, the result in assay [5], in assay [6], in assay [7] and in assay [8] was inactive.

In the case of `Cc1cc2ncn(-c3nccc(NCc4ccc(F)cc4)n3)c2cc1C`, the results for the growth inhibition in assay [1] and in assay [4] were 83% (active) and 98% (active), respectively. Besides, the inhibition in assay [2] was 10%; in assay [3] it was -2%. Besides, the outcome in assay [5], in assay [6], in assay [7] and in assay [8] was inactive.

`O=C(NC1CCN(CCN2CCC(c3cn(CCO)c4ccccc34)CC2)CC1)c1ccc(-c2ccc(C(F)(F)F)cc2)cc1`: the growth inhibition is 54% (active) in assay [1] and 98% (active) in assay [4]. Also, the inhibition in assay [2] was 30%; in assay [3], -1%. Besides, the outcome in assay [5], in assay [6], in assay [7] and in assay [8] was inactive.

For the compound `CC(=O)Nc1ccc(Cl)c(Cl)c1`, the values for the growth inhibition in assay [1] and in assay [4] were 98% (active) and 95% (active), respectively. In addition, the inhibition is 5% in assay [2] and 9% in assay [3]. Besides, the result in assay [5], in assay [6], in assay [7] and in assay [8] was inactive.

Consider `CN1CCN(CC(=O)Nc2cccc(-c3cccc(-c4nc5ccc(F)cc5[nH]4)c3)c2)CC1`, for which the values for the growth inhibition in assay [1] and in assay [4] were 98% (active) and 100% (active), respectively. Also, the inhibition is 16% in assay [2] and 6% in assay [3]. Besides, the result in assay [5], in assay [6], in assay [7] and in assay [8] was inactive.

Regarding `COC(=O)c1ccc(CCC(C)NCC(O)c2cccc(C(F)(F)F)c2)cc1` (stereo not given), the growth inhibition in assay [1] and in assay [4] was 99% (active) each time. Moreover, the inhibition in assay [2] was 16%; in assay [3], -7%. Further, the outcome in assay [5], in assay [6], in assay [7] and in assay [8] was inactive.

Turning to `CN1CCCC1CCNc1ncc2c(-c3ccc(NC(=O)Nc4cc(C(F)(F)F)ccc4F)c(F)c3)nn(C)c2n1` (stereo not given), the growth inhibition is 90% (active) in assay [1] and 99% (active) in assay [4]. Moreover, the values for the inhibition in assay [2] and in assay [3] were 100% (active) and 1%, respectively. Moreover, the outcome in assay [5], in assay [6], in assay [7] and in assay [8] was inactive.

Consider `CN(C)c1ccc(C2(c3ccccc3)N=C(N)N(CCCc3ccccc3)C2=O)cc1` (stereo not given), for which the growth inhibition is 97% (active) in assay [1] and 99% (active) in assay [4]. Besides, the inhibition was 4% in assay [2] and 0% in assay [3]. Further, the outcome in assay [5], in assay [6], in assay [7] and in assay [8] was inactive.

Take `O=C(NC1CC1)c1cnc(N2CCC(Oc3ccc(Cl)cc3)CC2)c(Cl)c1`: the growth inhibition is 75% (active) in assay [1] and 86% (active) in assay [4]. Further, the inhibition in assay [2] is 12%; in assay [3] it was -5%. Moreover, the outcome in assay [5], in assay [6], in assay [7] and in assay [8] was inactive.

On to `CN1CCN(c2ccc(Nc3ncc([N+](=O)[O-])c(Nc4ccccc4O)n3)cc2)CC1`, for which the growth inhibition in assay [1] was 97% (active); in assay [4], 100% (active). Moreover, the inhibition in assay [2] is 98% (active); in assay [3], -3%. In addition, the outcome in assay [5], in assay [6], in assay [7] and in assay [8] was inactive.

Take `O=C(Nc1cc(F)cc(F)c1)N[C@H]1CCN(CCCCCNC(=O)[C@@H]2C[C@H]2c2ccc(Cl)c(Cl)c2)C1`: the growth inhibition was -4% in assay [1] and 88% (active) in assay [4]. The inhibition in assay [2] is 24%; in assay [3] it was -3%. The outcome in assay [5], in assay [6], in assay [7] and in assay [8] was inactive.

On to `CC(C)(C)c1ccc(CN2CCC(CNC(=O)c3cc(-c4ccccc4Cl)cs3)C2)cc1` (stereo not given), for which the growth inhibition in assay [1] is 56% (active); in assay [4], 101% (active). In addition, the results for the inhibition in assay [2] and in assay [3] were 33% and 1%, respectively. Besides, the outcome in assay [5], in assay [6], in assay [7] and in assay [8] was inactive.

With `COc1ccc(-c2cc(C(=O)Nc3ccc(CCCN(C)Cc4ccc(OC)c(OC)c4)cc3)c3ccccc3n2)cc1`, the growth inhibition was 47% in assay [1] and 92% (active) in assay [4]. Also, the inhibition in assay [2] was 40%; in assay [3], -3%. Also, the outcome in assay [5], in assay [6], in assay [7] and in assay [8] was inactive.

In the case of `O=C(Nc1cccc(Cl)c1Cl)Nc1ccnc2ccccc12`, the growth inhibition in assay [1] was 47%; in assay [4] it was 100% (active). Moreover, the inhibition in assay [2] was 31%; in assay [3], 4%. Further, the result in assay [5], in assay [6], in assay [7] and in assay [8] was inactive.

In the case of `COc1ccc(C(=O)NC2CCN(c3ccnc4cc(Cl)ccc34)C2)cc1` (stereo not given), the growth inhibition in assay [1] and in assay [4] was 100% (active) throughout. The inhibition is 31% in assay [2] and 2% in assay [3]. Besides, the outcome in assay [5], in assay [6], in assay [7] and in assay [8] was inactive.

Broadly, the inhibition is the drop in the measured response relative to a control, in per cent.

The values above are taken from PubChem BioAssay.
